# Calb biofilm kill – kills Candida albicans biofilms; C. albicans biofilm + clotrimazole, Alamar Blue; inhibition, % at 6 µM; 85,000 compounds, 0.14% hits;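 active = inhibition above 20%; inactive = inhibition below 20%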;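 also: preformed 24 hr biofilms exposed to compound for 48 hr; 0% = biofilm without compound and 100% = blank killed by clotrimazole plus chlorhexidine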
# Smad3 FoxH1 inh – blocks human Smad3 binding to FoxH1 peptide. AID 630. TR-FRET Smad3/Dy647-FoxH1 peptide binding, europium anti-His. inhibition, % at 25 µM. 88,000 compounds, 0.29% hits. P84022;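 active = compounds that reduce the energy-transfer binding signal between the protein and its labelled peptide by more than half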;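 also: 0% = Smad3 plus labelled peptide maximal FRET and 100% = peptide-only background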
# Target sequence (P84022 whole entry, looked up): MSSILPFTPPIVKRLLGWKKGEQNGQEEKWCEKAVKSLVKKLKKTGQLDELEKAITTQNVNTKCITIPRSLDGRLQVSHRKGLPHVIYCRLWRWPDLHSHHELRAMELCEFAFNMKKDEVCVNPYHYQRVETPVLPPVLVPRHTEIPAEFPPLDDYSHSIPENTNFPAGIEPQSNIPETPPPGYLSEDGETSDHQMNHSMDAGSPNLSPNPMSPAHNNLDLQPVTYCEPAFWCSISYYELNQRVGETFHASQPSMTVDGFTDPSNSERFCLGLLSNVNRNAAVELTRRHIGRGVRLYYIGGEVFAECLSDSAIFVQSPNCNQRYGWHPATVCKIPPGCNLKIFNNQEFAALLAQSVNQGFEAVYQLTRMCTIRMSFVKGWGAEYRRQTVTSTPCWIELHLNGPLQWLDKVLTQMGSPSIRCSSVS
# MRP reversal – compounds reversing MRP-mediated drug resistance | H69AR cells + 2 uM doxorubicin, CellTiter-Glo, 72 h | differential viability (reversal), % at 10 µM | 85,000 compounds, 0.04% hits | AID 602;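 active = viability drop by adding the cancer drug above about 55%, with treated viability meeting a 40% cutoff, limit read from the data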;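 also: viability without doxorubicin minus viability with 2 µM doxorubicin for each compound; larger differential means the compound sensitizes cells more to doxorubicin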
# MRP-1 activ – activates MRP-1. viability increase, % at 10 µM. 140,000 compounds, 0.61% hits. H69AR cells + doxorubicin, viability rescue, CellTiter-Glo;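 active = viability gain under doxorubicin at or above a set limit, the compound median plus 3 SD, cut at about 4.7% in these data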;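 also: MRP-1 overexpressing cells given doxorubicin 25 µM after compound pretreatment; 18-22 h compound pretreatment then 72 h with doxorubicin before readout; 0% = doxorubicin-only wells and 100% = vehicle-treated cells without doxorubicin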
# An asterisk follows results filed as active; / = no result shown. A selection: hits, their analogues and other compounds. The true share with any hit is near 0.83%.
SMILES,Calb biofilm kill,Smad3 FoxH1 inh,MRP reversal,MRP-1 activ
O=C(Nc1ncn[nH]1)c1ccc(Cl)c(S(=O)(=O)Nc2ccc(Cl)cc2)c1,/,/,/,4.8*
O=C(O)c1ccc2c(c1C(=O)O)C(=O)OC2(c1ccc(O)cc1)c1ccc(O)cc1,/,78*,/,/
N#C/C(C(=O)NCc1ccco1)=C1/SC(Cc2ccc(Cl)cc2)C(=O)N1c1ccccc1 (stereo not drawn),3,4,44,-1
CCOC(=O)c1c(N)sc(C(O)(C(F)(F)F)C(F)(F)F)c1-c1ccccc1,82*,10,-13,-3
Cn1c(Cn2c(=O)sc3ccccc32)nnc1SCC(=O)NC1CCCCC1,21*,8,3,-1
C[C@H]1[C@H](C)CC[C@@]2(C(=O)O)CC[C@@]3(C)C(=CC[C@H]4[C@]5(C)C[C@H](O)[C@@H](O)[C@@](C)(CO)[C@H]5[C@H](O)C[C@@]43C)[C@H]12,/,86*,/,/
S=C1NCN2CCN(CC2)CNC(=S)C(=S)NCN2CCN(CC2)CNC1=S,/,11,/,/
COc1ccc(N2CCN(c3oc(COc4ccccc4)nc3C#N)CC2)cc1,2,2,19,2
Nc1ncnc2c1ncn2C[C@@H](O)C(=O)O,/,1,/,/
Nc1nc(SC/C=C/C2CCCCC2)c2[nH]cnc2n1,/,-5,/,/
Nc1nc(SCC(=O)C2CCC(Br)CC2)c2[nH]cnc2n1 (stereo not drawn),/,8,/,/
CCOC(=O)c1c(-c2ccc(F)cc2)csc1NC(=O)c1c(-c2ccccc2)noc1C,/,/,/,7.5*
Nc1ccccc1N=Nc1c(S(=O)(=O)O)cc2cc(S(=O)(=O)O)cc(O)c2c1O,/,4,/,/
Nc1nc(SCC2CCCCC2[N+](=O)[O-])c2[nH]cnc2n1 (stereo not drawn),/,17,/,/
NS(=O)(=O)c1ccc(NC(=O)C2CCCO2)cc1 (stereo not drawn),2,-13,-27,-1
CC(=O)NCCC(=O)Nc1ccc(C)c(F)c1,9,-3,-2,-1
N#Cc1nc(COc2ccc(Cl)cc2)oc1N1CCN(Cc2ccccc2)CC1,/,/,/,4.8*
O=C(NCc1ccccc1)c1cccc(COc2ccc(Cl)cc2)c1,/,/,/,-1
Cc1cc(/C=C(\C#N)C(=O)OCC(=O)NC(=O)NC(C)(C)C)c(C)n1CCC(C)C,0,2,57*,-3
CCc1c(C)sc(NC(=O)c2cc(CC(C)C)on2)c1C#N,7,-3,-20,8.0*
C/C(CC/C(C)=N/O)=N\O,/,16,/,/
CC(C)CO/C(=N/S(=O)(=O)c1ccccc1)c1ccccc1,73*,1,9,-2
CN(C)Cc1c[nH]c2nc[nH]c(=O)c12,/,68*,/,/
O=c1oc2ccccc2cc1NCc1ccccc1O,22*,-1,-18,-3
CCCCCCCC1CC(CSc2ncn[nH]2)OC1=O (stereo not drawn),7,9,9,10*
SMILES,Calb biofilm kill,Smad3 FoxH1 inh,MRP reversal,MRP-1 activ
COC(=O)c1sc2cc(C(F)(F)F)cnc2c1-c1cccnc1,/,/,/,0
CCN(CC)S(=O)(=O)c1cc(NC(=O)C(=O)c2c(-c3ccccc3)cc3ccccn23)ccc1C,0,2,5,6.9*
O=C(CSc1ncn[nH]1)Nc1nnc(-c2ccccc2)s1,-2,-11,0,7.2*
CCOc1ccccc1NC(=O)c1cnc2n(c1=O)CCS2,3,-2,-4,-3
CCCCCn1c(CN2CCCCC2C)nc2c1c(=O)n(C)c(=O)n2C (stereo not drawn),4,3,-2,6.0*
COc1ccc(NC(=O)COC(=O)c2c3c(nc4ccccc24)CCCC3)cc1,10,-1,-8,3
CCCCOc1ccc(Br)cc1/C(C)=N/NC1=NCCN1,2,-9,-7,-8
COc1ccc(C2CC(c3ccc(Cl)cc3)n3nc(N)nc3N2)cc1 (stereo not drawn),-4,0,24,30*

# Source: PubChem BioAssay
